Reference: the supplement of paper PMC11417369
± gives the standard deviation of the averaged measurements. Whole data set: some 25,000 sequences, median “ln(normalized median fluorescence intensity)” near 8.9, cut for the highest 2% near 10. Shown is part of a subset that was picked to be rich in the highest values.

Test system: PfAP2-LT AP2 domain (GST-tagged)
Assay: gcPBM binding intensity (ln(normalized median fluorescence intensity)); higher = stronger DNA binding
Method in brief: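 For binding intensity, the highest Masliner-normalised natural-log median intensity across replicate spots of either probe orientation was taken. Protein bound to the array was stained with Alexa488 anti-GST antibody and scanned at 488 nm. The protein, GST-tagged P. falciparum DNA-binding domains from E. coli at about 25 μg on average, had been applied for 1 h to an Agilent 4 × 180k array of primer-extended double-stranded 36-bp intergenic genomic probes and negative controls.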

Sequence | gcPBM binding intensity (ln)
TTTCTTTATTTATAATAATTTTTTATTAAAAATAGA [CACACA_negctrl_site1610] | 8 ± 0.49
TATAAATAAAAACACACACACACATATATATATATA [CACACA_site2268] | 10.2
AAAAAAAACACGCGCACACACACACCCACCCACCGA [CACACA_site2206] | 10.32 ± 0.078
AAAGTATTCTTTACACGTACATATATATAAATATAA [XGTACX_site7557] | 8.59 ± 0.33
AAATTTGGCAGACACACACACACACGCACACGCACA [CACACA_site6423] | 10.4 ± 0.33
TATATATATATATATATATATATATATATATGTATA [TGCATGCA_negctrl_site17] | 9.8 ± 0.38
AATTAACCGAAACACACACACATATATATATATATA [CACACA_site3963] | 10.24 ± 0.064
TACAAACAGACATATACACACAAAAAAAAAATAAAA [CACACA_site2562] | 9.16 ± 0.43
TATACATATATATACACACACACATATATATATATA [CACACA_site1299] | 9.9 ± 0.42
AAGGATATAACATACACACACACACGGATATAAATA [CACACA_site7867] | 10.2 ± 0.37
AACACGCACAGACACACACACAAAAATGATTAAAAA [CACACA_site7195] | 9.71 ± 0.61
GTTATATGTTATATATATATATATATATATATATAT [TGCATGCA_negctrl_site428] | 9.51 ± 0.27
AATAAAAAGGAACACACACACACACGGATATAAATA [CACACA_site7658] | 10.3 ± 0.37
TACAATTGTAAAGGCGCACACATATATATATATATA [CACACA_site1392] | 10.3 ± 0.23
AGTATAAAATTTGGTTGTACATTTTTAAAAAAATTA [XGTACX_site7519] | 8.29 ± 0.42
TGGTATATATTTCCTTGTACATATAATATATATTGT [XGTACX_site3961] | 8.94 ± 0.51
TAATTATGTACTATTATACACACGTTTAATTGTAAA [CACACA_site206] | 8.74 ± 0.42
ATTTTTTTTTTTTTTTTTCATTTTTTTTTTTTTTTT [CACACA_negctrl_site1204] | 8.62 ± 0.54
TAAAATATAAAACACACACACATATATATATATATT [CACACA_site224] | 9.72 ± 0.11
GAATTAAAATAATACGTACACACATGTATAATACAT [CACACA_site1004] | 9.21 ± 0.29
CGAGCAAGACGGGGTGCACACAAACTAATATGCCGA [CACACA_site7936] | 9.55 ± 0.5
CATACAGACGAACACACACACATATAAATATAAATA [CACACA_site6443] | 9.7 ± 0.38
CATTTTGTAAGATATGCACACATGGATCATATTTTA [CACACA_site423] | 8.95 ± 0.34
AAAAAAAAAAAAAAAACACACAATTGAATTATTAAG [CACACA_site2864] | 8.7 ± 0.61
